Activity calls are given as the source filed them. How the source made its calls: active means hit-call score of the fitted dose curve at least 0.9, where 1 is the maximum; inactive means score below 0.9.
Tests used:
Conditions in all cases: mRNA level, 48 h; actives raise or lower the signal
[1] = read-out: Early growth response protein 1 (EGR1) transcription factor, EGR1 (gene 1958); experiment: LTEA_HepaRG_EGR1: Life Technologies and Expression Analysis (LTEA) Assay for Early growth response protein 1 (EGR1) transcription factor using HepaRG (AID 2283490)
Summary of the method: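 HepaRG, 48 h exposure, 8-pt half-log series from 100 uM, 0.5% DMSO vehicle; EGR1 transcript by TaqMan qRT-PCR (Fluidigm array), housekeeping-normalized; bidirectional fit relative to DMSO baseline.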

[2] = read-out: Ezrin (EZR), EZR (gene 7430); experiment: LTEA_HepaRG_EZR: Life Technologies and Expression Analysis (LTEA) Assay for Ezrin (EZR) using HepaRG (AID 2283491)
Summary of the method: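 EZR transcript levels came from Fluidigm qRT-PCR and were normalized to three housekeeping genes after 48 h chemical exposure of HepaRG cells. Dosing used an 8-point half-log series with a 100 uM top concentration in 0.5% DMSO, tested in duplicate; both directions were fitted versus vehicle.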

[3] = read-out: Cytochrome P450 3A7 (Homo sapiens) (UniProt P24462); experiment: LTEA_HepaRG_CYP3A7: Life Technologies and Expression Analysis (LTEA) Assay for CYP3A7 using HepaRG (AID 2283492)
Summary of the method: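 Differentiated HepaRG cells in serum-free induction medium exposed 48 h in duplicate to 8-point half-log series from 100 uM top in 0.5% DMSO. CYP3A7 mRNA by qRT-PCR, normalized to ACTB/GAPDH/POLR2A, bidirectional fit versus DMSO.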

CYP3A5 (gene 1577) = experiment: LTEA_HepaRG_CYP3A5: Life Technologies and Expression Analysis (LTEA) Assay for CYP3A5 using HepaRG (AID 2283493)
Summary of the method: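 Human HepaRG hepatic cells receive 48 h chemical treatment at eight concentrations (half-log steps from 100 uM) in 0.5% DMSO. Expression of CYP3A5 is quantified by Fluidigm qRT-PCR and normalized to three reference genes.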

[4] = read-out: Fatty Acid-Binding Protein 1 (FABP1), FABP1 (gene 2168); experiment: LTEA_HepaRG_FABP1: Life Technologies and Expression Analysis (LTEA) Assay for Fatty Acid-Binding Protein 1 (FABP1) using HepaRG (AID 2283494)
Summary of the method: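 qRT-PCR readout of FABP1 transcript (normalized to three housekeeping genes) after 48 h chemical exposure of HepaRG cells; eight concentrations, half-log steps, max 100 uM, 0.5% DMSO vehicle; gain or loss fitted relative to DMSO baseline.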

[5] = read-out: Cytochrome P450 4A22 (Homo sapiens) (UniProt Q5TCH4); experiment: LTEA_HepaRG_CYP4A22: Life Technologies and Expression Analysis (LTEA) Assay for Cytochrome P450 4A22 (CYP4A22) using HepaRG (AID 2283495)
Summary of the method: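 Differentiated HepaRG cells in serum-free induction medium exposed 48 h in duplicate to eight half-log concentrations up to 100 uM in 0.5% DMSO. CYP4A22 mRNA quantified by TaqMan qRT-PCR, normalized to ACTB, GAPDH and POLR2A; bidirectional fit versus DMSO.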

[6] = read-out: Glutathione S-Transferase (GSTA2), GSTA2 (gene 2939); experiment: LTEA_HepaRG_GSTA2: Life Technologies and Expression Analysis (LTEA) Assay for Glutathione S-Transferase (GSTA2) using HepaRG (AID 2283497)
Summary of the method: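 qRT-PCR readout of GSTA2 transcript, normalized to three housekeeping genes, fitted bidirectionally against 0.5% DMSO baseline. Differentiated HepaRG cells received compound for 48 h at 8 concentrations (top 100 uM, half-log steps).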

[7] = read-out: Glutamate-cysteine ligase catalytic (GCLC), GCLC (gene 2729); experiment: LTEA_HepaRG_GCLC: Life Technologies and Expression Analysis (LTEA) Assay for Glutamate-cysteine ligase catalytic (GCLC) using HepaRG (AID 2283498)
Summary of the method: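 HepaRG, 48 h exposure, 8-pt half-log series from 100 uM, 0.5% DMSO vehicle; TaqMan qRT-PCR for GCLC mRNA, housekeeping-normalized; bidirectional curve fit vs DMSO baseline.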

[8] = read-out: growth arrest and DNA damage 45 (GADD45G), GADD45G (gene 10912); experiment: LTEA_HepaRG_GADD45G: Life Technologies and Expression Analysis (LTEA) Assay for growth arrest and DNA damage 45 (GADD45G) using HepaRG (AID 2283499)
Summary of the method: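 Differentiated human HepaRG cells, 48 h post-plating, exposed 48 h in serum-free induction medium to 8 half-log concentrations (top 100 uM, 0.5% DMSO) in duplicate. GADD45G mRNA measured by Fluidigm TaqMan qRT-PCR, normalized to ACTB, GAPDH, POLR2A; bidirectional fit versus DMSO.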

[9] = read-out: Glutamate-cysteine ligase regulatory (GCLM), GCLM (gene 2730); experiment: LTEA_HepaRG_GCLM: Life Technologies and Expression Analysis (LTEA) Assay for Glutamate-cysteine ligase regulatory (GCLM) using HepaRG (AID 2283500)
Summary of the method: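 Endpoint is GCLM transcript level by qRT-PCR, normalized to three housekeeping genes, after 48 h chemical exposure of human HepaRG cells (0.5% DMSO vehicle, top 100 uM, half-log dilutions). Fitting was bidirectional relative to DMSO.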

[10] = read-out: Glutathione S-transferase M3 (GSTM3), GSTM3 (gene 2947); experiment: LTEA_HepaRG_GSTM3: Life Technologies and Expression Analysis (LTEA) Assay for Glutathione S-transferase M3 (GSTM3) using HepaRG (AID 2283501)
Summary of the method: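 Differentiated human HepaRG cells were exposed in duplicate for 48 h in serum-free induction medium, 8 points from 100 uM top in half-log steps, 0.5% DMSO. GSTM3 mRNA was measured by TaqMan qRT-PCR, normalized to ACTB, GAPDH and POLR2A; bidirectional fit versus DMSO.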

[11] = read-out: Heat shock 70 kDa protein 1 (HSPA1A), gene 3303; experiment: LTEA_HepaRG_HSPA1A: Life Technologies and Expression Analysis (LTEA) Assay for Heat shock 70 kDa protein 1 (HSPA1A) using HepaRG (AID 2283502)
Summary of the method: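 Cells were plated and cultured for 48 h, then switched to serum-free induction medium. Chemicals were added at eight half-log concentrations up to 100 uM for 48 h. RNA was then isolated and HSPA1A measured by qRT-PCR with bidirectional curve fitting against DMSO.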

[12] = read-out: Hypoxia-inducible factor 1-alpha (Homo sapiens) (UniProt Q16665); experiment: LTEA_HepaRG_HIF1A: Life Technologies and Expression Analysis (LTEA) Assay for Hypoxia-inducible factor 1 (HIF1A) Trancription factor using HepaRG (AID 2283503)
Summary of the method: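 HIF1A transcript level read by qRT-PCR (ACTB, GAPDH, POLR2A normalization) after 48 h chemical exposure of HepaRG cultures. Eight half-log concentrations, top 100 uM, 0.5% DMSO vehicle, duplicates; bidirectional curve fit against DMSO baseline.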

[13] = read-out: 3-Hydroxy-3-Methylglutaryl-CoA Synthase 2 (HMGCS2), HMGCS2 (gene 3158); experiment: LTEA_HepaRG_HMGCS2: Life Technologies and Expression Analysis (LTEA) Assay for 3-Hydroxy-3-Methylglutaryl-CoA Synthase 2 (HMGCS2) using HepaRG (AID 2283504)
Summary of the method: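 Human HepaRG cells in serum-free induction medium were exposed in duplicate for 48 h to 8-point half-log series from 100 uM top in 0.5% DMSO. HMGCS2 mRNA measured by TaqMan qRT-PCR, normalised to ACTB, GAPDH, POLR2A; bidirectional fit versus DMSO.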

HGF (gene 3082) = experiment: LTEA_HepaRG_HGF: Life Technologies and Expression Analysis (LTEA) Assay for Hepatocyte Growth Facto (HGF) using HepaRG (AID 2283505)
Summary of the method: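 Differentiated HepaRG cells in serum-free induction medium exposed 48 h in duplicate, 8 half-log concentrations from 100 uM in 0.5% DMSO. HGF mRNA by qRT-PCR, normalised to ACTB, GAPDH, POLR2A; bidirectional fitting.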

[14] = read-out: Insulin Like Growth Factor 1 (IGF1), IGF1 (gene 3479); experiment: LTEA_HepaRG_IGF1: Life Technologies and Expression Analysis (LTEA) Assay for Insulin Like Growth Factor 1 (IGF1) using HepaRG (AID 2283506)
Summary of the method: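 Cells are thawed, plated and cultured 48 h, then exposed in duplicate to chemical (highest 100 uM, half-log steps, 0.5% DMSO) for another 48 h. Total RNA is analysed by Fluidigm qRT-PCR for IGF1 expression relative to vehicle.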

[15] = read-out: Intercellular Adhesion Molecule 1 (ICAM1), ICAM1 (gene 3383); experiment: LTEA_HepaRG_ICAM1: Life Technologies and Expression Analysis (LTEA) Assay for Intercellular Adhesion Molecule 1 (ICAM1) using HepaRG (AID 2283507)
Summary of the method: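 Differentiated human HepaRG cells in serum-free induction medium exposed 48 h in duplicate to 8 half-log concentrations (top 100 uM, 0.5% DMSO). ICAM1 mRNA quantified by TaqMan qRT-PCR, normalized to ACTB, GAPDH and POLR2A; bidirectional fitting versus DMSO.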

[16] = read-out: Insulin-like growth factor-binding protein 1 (IGFBP1), IGFBP1 (gene 3484); experiment: LTEA_HepaRG_IGFBP1: Life Technologies and Expression Analysis (LTEA) Assay for Insulin-like growth factor-binding protein 1 (IGFBP1) using HepaRG (AID 2283508)
Summary of the method: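 HepaRG cells, plated 48 h then switched to serum-free induction medium, exposed in duplicate for 48 h to 8-point half-log series from 100 uM in 0.5% DMSO. mRNA measured by qRT-PCR, normalized to ACTB/GAPDH/POLR2A; bidirectional fit versus DMSO.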

Sequence of Hypoxia-inducible factor 1-alpha (Homo sapiens) (Q16665 whole entry, looked up): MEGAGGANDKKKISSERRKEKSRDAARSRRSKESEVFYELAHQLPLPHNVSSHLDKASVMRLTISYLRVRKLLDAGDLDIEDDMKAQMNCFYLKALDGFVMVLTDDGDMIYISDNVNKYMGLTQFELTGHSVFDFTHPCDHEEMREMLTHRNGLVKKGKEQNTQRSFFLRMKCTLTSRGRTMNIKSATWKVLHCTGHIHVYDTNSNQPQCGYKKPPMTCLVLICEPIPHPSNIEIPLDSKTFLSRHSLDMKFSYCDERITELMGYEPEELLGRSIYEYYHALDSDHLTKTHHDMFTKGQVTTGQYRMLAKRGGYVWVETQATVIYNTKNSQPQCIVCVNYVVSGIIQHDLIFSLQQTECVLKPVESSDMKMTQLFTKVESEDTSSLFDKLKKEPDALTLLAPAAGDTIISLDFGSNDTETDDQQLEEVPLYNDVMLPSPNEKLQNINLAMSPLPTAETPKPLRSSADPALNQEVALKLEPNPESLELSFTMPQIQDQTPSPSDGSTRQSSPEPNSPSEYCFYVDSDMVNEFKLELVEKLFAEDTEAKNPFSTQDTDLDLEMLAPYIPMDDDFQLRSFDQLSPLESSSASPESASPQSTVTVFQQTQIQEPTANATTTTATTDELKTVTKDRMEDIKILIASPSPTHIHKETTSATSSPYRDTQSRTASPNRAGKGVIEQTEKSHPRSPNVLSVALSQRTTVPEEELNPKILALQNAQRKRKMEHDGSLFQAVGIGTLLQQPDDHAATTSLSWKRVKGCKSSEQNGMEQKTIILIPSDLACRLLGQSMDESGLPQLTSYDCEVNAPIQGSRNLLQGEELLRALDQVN
Sequence of Cytochrome P450 3A7 (Homo sapiens) (P24462 whole entry, looked up): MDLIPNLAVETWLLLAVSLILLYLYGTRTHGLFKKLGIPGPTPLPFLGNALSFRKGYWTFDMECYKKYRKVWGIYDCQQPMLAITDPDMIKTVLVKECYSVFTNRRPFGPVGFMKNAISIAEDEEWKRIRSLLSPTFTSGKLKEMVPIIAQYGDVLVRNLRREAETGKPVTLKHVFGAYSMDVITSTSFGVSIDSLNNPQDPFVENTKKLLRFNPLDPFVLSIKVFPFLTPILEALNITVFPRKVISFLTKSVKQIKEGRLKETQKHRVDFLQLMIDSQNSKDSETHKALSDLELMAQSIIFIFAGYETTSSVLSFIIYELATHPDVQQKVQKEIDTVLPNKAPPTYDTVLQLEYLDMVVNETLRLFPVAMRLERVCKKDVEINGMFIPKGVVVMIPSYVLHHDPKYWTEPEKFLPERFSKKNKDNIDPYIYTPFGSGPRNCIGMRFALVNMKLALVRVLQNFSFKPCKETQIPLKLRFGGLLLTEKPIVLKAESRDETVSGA

Cc1ccc(-c2c(Cl)nc(C#N)n2S(=O)(=O)N(C)C)cc1
outcome [1]: inactive | outcome [2]: inactive | AC50 [3]: 83.5 µM (active) | outcome (CYP3A5 (gene 1577)): inactive | AC50 [4]: 4.76 µM (active) | AC50 [5]: 73.9 µM (active) | AC50 [6]: 9.43 µM (active) | AC50 [7]: 7.01 µM (active) | AC50 [8]: 11.7 µM (active) | outcome [9]: inactive | AC50 [10]: 50 µM (active) | outcome [11]: inactive | outcome [12]: inactive | AC50 [13]: 28.7 µM (active) | AC50 (HGF (gene 3082)): 86 µM (active) | AC50 [14]: 50 µM (active) | outcome [15]: inactive | AC50 [16]: 13.6 µM (active)

CC1COC(Cn2cncn2)(c2ccc(Oc3ccc(Cl)cc3)cc2Cl)O1 (centres undefined)
AC50 [1]: 63.2 µM (active) | AC50 [2]: 0.479 µM (active) | outcome [3]: inactive | AC50 (CYP3A5 (gene 1577)): 84.1 µM (active) | AC50 [4]: 23.3 µM (active) | AC50 [5]: 15.5 µM (active) | AC50 [6]: 19.7 µM (active) | outcome [7]: inactive | AC50 [8]: 12.2 µM (active) | outcome [9]: inactive | outcome [10]: inactive | AC50 [11]: 87.2 µM (active) | AC50 [12]: 11.6 µM (active) | AC50 [13]: 11.7 µM (active) | outcome (HGF (gene 3082)): inactive | AC50 [14]: 12.1 µM (active) | AC50 [15]: 26.2 µM (active) | AC50 [16]: 19 µM (active)

OC(c1ccc(Cl)cc1)(c1cncnc1)c1ccccc1Cl (centres undefined)
outcome [1]: inactive | outcome [2]: inactive | AC50 [3]: 11.9 µM (active) | outcome (CYP3A5 (gene 1577)): inactive | AC50 [4]: 80.4 µM (active) | AC50 [5]: 72.9 µM (active) | AC50 [6]: 74.8 µM (active) | AC50 [7]: 50 µM (active) | AC50 [8]: 68.7 µM (active) | AC50 [9]: 57.8 µM (active) | outcome [10]: inactive | outcome [11]: inactive | outcome [12]: inactive | AC50 [13]: 82 µM (active) | AC50 (HGF (gene 3082)): 62 µM (active) | AC50 [14]: 37.3 µM (active) | AC50 [15]: 74.3 µM (active) | AC50 [16]: 71.9 µM (active)

CCON=C(CC)C1=C(O)CC(c2c(C)cc(C)cc2C)CC1=O (centres undefined)
outcome [1]: inactive | outcome [2]: inactive | outcome (CYP3A5 (gene 1577)): inactive | outcome [4]: inactive | AC50 [5]: 18.9 µM (active) | outcome [6]: inactive | outcome [7]: inactive | outcome [8]: inactive | outcome [9]: inactive | outcome [10]: inactive | outcome [11]: inactive | outcome [12]: inactive | outcome [13]: inactive | outcome (HGF (gene 3082)): inactive | outcome [14]: inactive | outcome [15]: inactive | outcome [16]: inactive

O=C(O)COc1nc(Cl)c(Cl)cc1Cl
outcome [1]: inactive | outcome [2]: inactive | outcome (CYP3A5 (gene 1577)): inactive | outcome [4]: inactive | outcome [5]: inactive | outcome [6]: inactive | outcome [7]: inactive | outcome [8]: inactive | outcome [9]: inactive | outcome [10]: inactive | outcome [11]: inactive | outcome [12]: inactive | outcome [13]: inactive | outcome (HGF (gene 3082)): inactive | outcome [14]: inactive | outcome [15]: inactive | outcome [16]: inactive

CCNc1nc(Cl)nc(NCC)n1
outcome [1]: inactive | outcome [2]: inactive | outcome [3]: inactive | outcome (CYP3A5 (gene 1577)): inactive | outcome [4]: inactive | outcome [5]: inactive | outcome [6]: inactive | outcome [7]: inactive | outcome [8]: inactive | outcome [9]: inactive | outcome [10]: inactive | outcome [11]: inactive | outcome [12]: inactive | outcome [13]: inactive | outcome (HGF (gene 3082)): inactive | outcome [14]: inactive | outcome [15]: inactive | outcome [16]: inactive

C=CC1(C)OC(=O)N(c2cc(Cl)cc(Cl)c2)C1=O (centres undefined)
outcome [1]: inactive | outcome [2]: inactive | AC50 [3]: 20.8 µM (active) | outcome (CYP3A5 (gene 1577)): inactive | outcome [4]: inactive | outcome [5]: inactive | outcome [6]: inactive | outcome [7]: inactive | outcome [8]: inactive | outcome [9]: inactive | outcome [10]: inactive | outcome [11]: inactive | outcome [12]: inactive | outcome [13]: inactive | outcome (HGF (gene 3082)): inactive | outcome [14]: inactive | outcome [15]: inactive | outcome [16]: inactive

Source: PubChem BioAssay (EPA / NIEHS)
